Source: PubChem BioAssay (Tox21)
“And” between values parts separate entries of the source, which are not always exact repeats. Equal values may be shown once. Inconclusive results are not listed. Entries that show only a call come without a potency. Some structures have more than one record in an assay (separate samples or runs), and their calls can disagree. The source made the active and inactive calls. The call rests on the fitted dose curve; in most records, active means well fitted curve in the direction sought with a large enough effect in the repeat runs; inconclusive means weak or mixed curves; inactive means no such curve, though single readings can be large; an effect the other way counts as inactive or inconclusive.

Tests used:
[1] = target: Cytochrome P450 2C9 (Homo sapiens) (UniProt P11712); experiment: Cytochrome P450 Family 2 Subfamily C Member 9 (CYP2C9) small molecule antagonists: luciferase reporter qHTS assay (AID 1671198); conditions: P450-Glo CYP2C9 enzyme assay, luciferin luminescence; series mostly up to 115 µM
Cytochrome P450 2C9 (Homo sapiens), sequence (P11712 whole entry, looked up): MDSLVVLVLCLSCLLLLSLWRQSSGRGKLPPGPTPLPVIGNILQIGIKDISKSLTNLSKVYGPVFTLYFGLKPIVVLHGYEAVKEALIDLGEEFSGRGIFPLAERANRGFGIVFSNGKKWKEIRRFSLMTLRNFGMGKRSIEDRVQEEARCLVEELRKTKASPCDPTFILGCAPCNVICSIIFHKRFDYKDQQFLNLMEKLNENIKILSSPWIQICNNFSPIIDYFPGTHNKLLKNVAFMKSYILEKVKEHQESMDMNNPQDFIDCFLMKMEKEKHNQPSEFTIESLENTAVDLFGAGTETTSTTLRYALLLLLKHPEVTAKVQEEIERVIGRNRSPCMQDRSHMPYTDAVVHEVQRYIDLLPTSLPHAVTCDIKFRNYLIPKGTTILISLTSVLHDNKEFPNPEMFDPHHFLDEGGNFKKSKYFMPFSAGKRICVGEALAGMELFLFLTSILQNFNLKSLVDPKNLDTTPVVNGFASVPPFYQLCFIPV
Method in brief: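 P450-Glo proluciferin substrate with CYP2C9 enzyme; 10 min RT preincubation, then NADPH regeneration 1 h at 37C; luciferin detection reagent 20 min RT, luminescence in relative luminescence units.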

[2] = target: Cytochrome P450 1A2 (Homo sapiens) (UniProt P05177); experiment: Cytochrome P450 Family 1 Subfamily A Member 2 (CYP1A2) small molecule antagonists: luciferase reporter qHTS assay (AID 1671199); conditions: P450-Glo CYP1A2 enzyme, luciferin luminescence, 1 h; series mostly up to 115 µM
Cytochrome P450 1A2 (Homo sapiens), sequence (P05177 whole entry, looked up): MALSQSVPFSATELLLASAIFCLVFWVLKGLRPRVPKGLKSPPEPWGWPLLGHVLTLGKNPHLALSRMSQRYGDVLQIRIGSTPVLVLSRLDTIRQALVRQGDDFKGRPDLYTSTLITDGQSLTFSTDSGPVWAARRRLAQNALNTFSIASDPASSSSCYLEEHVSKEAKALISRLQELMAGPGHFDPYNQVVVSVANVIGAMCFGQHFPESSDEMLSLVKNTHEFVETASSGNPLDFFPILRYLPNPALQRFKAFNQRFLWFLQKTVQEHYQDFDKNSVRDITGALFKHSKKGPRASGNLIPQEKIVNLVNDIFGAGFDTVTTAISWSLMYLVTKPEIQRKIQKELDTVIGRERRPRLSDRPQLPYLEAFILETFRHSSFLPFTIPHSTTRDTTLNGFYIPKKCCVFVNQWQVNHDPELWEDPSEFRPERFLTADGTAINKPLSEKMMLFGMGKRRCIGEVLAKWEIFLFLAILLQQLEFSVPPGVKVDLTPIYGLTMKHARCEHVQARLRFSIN
Method in brief: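 Luminescence from luciferin formed by CYP1A2 from a proluciferin substrate, read 20 min after detection reagent. Compound was pre-incubated 10 min with enzyme-substrate, and reaction started with NADPH regeneration solution for 1 h at room temperature; furafylline control.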

[3] = target: Voltage-gated inwardly rectifying potassium channel KCNH2 (Homo sapiens) (UniProt Q12809); experiment: Human Ether-a-go-go-Related Gene (hERG) channel small molecule antagonists: fluorescence cell-based qHTS assay (AID 1671200); conditions: hERG-U2OS cells, FluxOR thallium flux fluorescence; series mostly up to 76.8 µM
Voltage-gated inwardly rectifying potassium channel KCNH2 (Homo sapiens), sequence (Q12809 whole entry, looked up): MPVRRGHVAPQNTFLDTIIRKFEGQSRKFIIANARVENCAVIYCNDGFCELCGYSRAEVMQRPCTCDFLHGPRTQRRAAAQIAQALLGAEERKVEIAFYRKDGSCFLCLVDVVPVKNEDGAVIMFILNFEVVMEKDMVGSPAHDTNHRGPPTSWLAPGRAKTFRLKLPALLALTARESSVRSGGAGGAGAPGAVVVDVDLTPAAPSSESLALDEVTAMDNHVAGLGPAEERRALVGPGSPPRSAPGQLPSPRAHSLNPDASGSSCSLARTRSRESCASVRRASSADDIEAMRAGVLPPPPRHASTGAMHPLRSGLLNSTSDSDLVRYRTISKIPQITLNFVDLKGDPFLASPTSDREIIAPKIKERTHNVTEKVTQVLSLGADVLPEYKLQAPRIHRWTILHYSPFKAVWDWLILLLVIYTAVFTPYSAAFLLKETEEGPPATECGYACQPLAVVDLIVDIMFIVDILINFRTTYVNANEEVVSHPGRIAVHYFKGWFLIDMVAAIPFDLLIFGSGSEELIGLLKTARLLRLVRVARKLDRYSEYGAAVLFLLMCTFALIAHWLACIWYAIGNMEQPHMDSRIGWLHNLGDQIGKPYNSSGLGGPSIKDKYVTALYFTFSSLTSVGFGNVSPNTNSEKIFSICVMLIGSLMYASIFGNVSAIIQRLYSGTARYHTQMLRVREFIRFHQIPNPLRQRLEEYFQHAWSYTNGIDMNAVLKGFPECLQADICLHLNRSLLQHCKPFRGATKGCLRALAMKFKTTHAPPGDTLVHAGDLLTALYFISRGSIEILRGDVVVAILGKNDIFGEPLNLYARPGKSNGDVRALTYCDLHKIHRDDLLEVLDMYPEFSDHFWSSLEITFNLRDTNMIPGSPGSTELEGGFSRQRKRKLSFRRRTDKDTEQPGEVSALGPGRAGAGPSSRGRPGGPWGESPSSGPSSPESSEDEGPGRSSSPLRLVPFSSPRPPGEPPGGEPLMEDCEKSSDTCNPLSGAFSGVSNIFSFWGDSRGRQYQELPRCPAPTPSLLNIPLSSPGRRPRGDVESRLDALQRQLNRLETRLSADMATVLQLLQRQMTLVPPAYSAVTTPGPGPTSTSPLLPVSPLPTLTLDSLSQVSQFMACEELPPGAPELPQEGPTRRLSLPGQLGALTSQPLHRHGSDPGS
Method in brief: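 U2OS cells expressing the channel were plated at 1000 cells/well, incubated overnight at 37 C, then loaded with FluxOR II thallium-sensitive dye for 1 h at room temperature in the dark, with a further 10 min at room temperature before stimulation.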

[4] = target: Cytochrome P450 3A4 (Homo sapiens) (UniProt P08684); experiment: Cytochrome P450 Family 3 Subfamily A Member 4 (CYP3A4) small molecule antagonists: luciferase reporter qHTS assay (AID 1671201); conditions: P450-Glo CYP3A4 enzyme, luciferin luminescence, 1 h; series mostly up to 115 µM
Cytochrome P450 3A4 (Homo sapiens), sequence (P08684 whole entry, looked up): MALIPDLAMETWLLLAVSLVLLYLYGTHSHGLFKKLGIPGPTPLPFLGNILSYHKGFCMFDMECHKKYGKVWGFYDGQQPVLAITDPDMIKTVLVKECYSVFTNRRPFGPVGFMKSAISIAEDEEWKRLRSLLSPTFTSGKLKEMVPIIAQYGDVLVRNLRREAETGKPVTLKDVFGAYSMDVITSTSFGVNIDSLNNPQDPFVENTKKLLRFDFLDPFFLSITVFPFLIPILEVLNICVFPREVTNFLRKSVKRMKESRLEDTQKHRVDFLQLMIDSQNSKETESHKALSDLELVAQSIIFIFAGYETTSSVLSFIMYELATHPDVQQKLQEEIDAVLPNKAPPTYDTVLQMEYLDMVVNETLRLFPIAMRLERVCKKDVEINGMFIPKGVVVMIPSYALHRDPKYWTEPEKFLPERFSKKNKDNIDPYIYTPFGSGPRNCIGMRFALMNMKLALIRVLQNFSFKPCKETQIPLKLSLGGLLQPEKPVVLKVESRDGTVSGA
Method in brief: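 P450-Glo CYP3A4 system with proluciferin substrate; compounds preincubated 10 min RT with enzyme-substrate mix, then NADPH regeneration added for 1 h RT. Detection reagent 20 min, luminescence read as relative luminescence units.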
Further: nearly all actives have a fitted effect of over 50% in size.
Potency means the concentration at half of the fitted maximal effect.

Structure (SMILES) | Potency [1] | Potency [2] | Potency [3] | Potency [4]
c1ccc(Nc2cccc3ccccc23)cc1 | 36.1 µM (active) and 35.6 µM (active) | 6.41 µM (active) and 17.8 µM (active) | 35.1 µM (active) and 17.4 µM (active) | 36.1 µM (active) and 79.6 µM (active)
Oc1ccc(-c2ccccc2)c(Cl)c1 | 35.6 µM (active) | 12.6 µM (active) | inactive | inactive
SCCCCCCCCS | inactive | inactive | inactive | inactive
CCC(C)(C)c1cc(O)c(C(C)(C)CC)cc1O | 63.3 µM (active) | inactive | inactive | inactive
CCOB(OCC)OCC | inactive | inactive | inactive | inactive
CC(C)(c1cc(Br)c(O)c(Br)c1)c1cc(Br)c(O)c(Br)c1 | 31.6 µM (active) and 35.5 µM (active) and 30 µM (active) | inactive | inactive | 56.2 µM (active) and inactive
CCO[Si](CCCSSSSCCC[Si](OCC)(OCC)OCC)(OCC)OCC | 12.6 µM (active) | 71.1 µM (active) | inactive | 2.83 µM (active)
CN(C)CCCN1c2ccccc2Sc2ccc(C(F)(F)F)cc21 | inactive | 3.63 µM (active) | 2.68 µM (active) | inactive
NC(=O)c1ccccc1N | inactive | 31.9 µM (active) | inactive | inactive
c1cc[nH]c1 | inactive | inactive | inactive | inactive
CO[Si](CCC1CCC2OC2C1)(OC)OC (stereo not drawn) | inactive | inactive | inactive | inactive
CN1CN(C)CN(C)C1 | inactive | inactive | inactive | inactive
